From PubChem
ALDH1A1 block: ALDH1A1 (human) enzyme inhibition; Purified ALDH1A1, NADH fluorescence, propionaldehyde substrate; Potency, µM (titrated, usually from 75.3 µM), inactives show at the top dose activity, negative = inhibition, usual class: inhibitors; actives 7.3% (n = 220,000); P00352; active means well fitted inhibition curve with a large enough effect, not every such curve was filed as active; inconclusive means small, poorly fitted or top-dose-only effect, or another doubt; inactive means no such curve, though single readings can be large or run the other way;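 further: plate controls were no enzyme wells and a reference inhibitor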
Target sequence (P00352 whole entry, looked up): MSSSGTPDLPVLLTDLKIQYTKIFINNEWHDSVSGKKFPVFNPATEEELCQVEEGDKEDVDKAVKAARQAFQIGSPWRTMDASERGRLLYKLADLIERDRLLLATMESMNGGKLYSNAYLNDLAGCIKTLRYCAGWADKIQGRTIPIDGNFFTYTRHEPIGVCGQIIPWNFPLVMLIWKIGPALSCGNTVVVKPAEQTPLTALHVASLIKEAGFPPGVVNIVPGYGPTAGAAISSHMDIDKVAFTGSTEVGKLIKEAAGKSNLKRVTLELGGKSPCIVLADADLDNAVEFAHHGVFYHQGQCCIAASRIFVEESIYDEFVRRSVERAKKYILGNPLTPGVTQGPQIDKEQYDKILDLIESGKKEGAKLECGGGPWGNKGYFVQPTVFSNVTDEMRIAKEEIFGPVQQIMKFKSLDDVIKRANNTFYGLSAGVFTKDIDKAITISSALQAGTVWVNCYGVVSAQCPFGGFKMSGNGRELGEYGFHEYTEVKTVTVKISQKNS
KinaseGlo FLuc: Kinase-Glo luciferase inhibition (counter-screen). actives 0.28% (n = 200,000). Potency, µM (highest dose often 38.3 µM), for inactives: at the top dose activity change, negative = inhibition, usual class: inhibitors. Q27757. Kinase-Glo luciferase, ATP luminescence, 8 min. AID 1379; further: on the % scale 0 is the no-effect control and ±100 the full control effect; nearly all actives have a fitted effect of over 60% in size
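Recombinant Kinase-Glo luciferase, 10 uM ATP (linear range), luciferin; imidazole pH 7.2 / KCl / MgCl2 / Tween / BSA buffer; 8 min RT; luminescence.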
HTT cytoprotect: protects HTT-Q103 PC12 cells, measured by ATP; PC12 HTT-Q103 induced, cytoprotection, ATP luminescence, 40 h; Potency, µM (doses to about 56.4 µM), inactives show cytoprotection (ATP increase), hits mostly activators; actives 0.14% (n = 230,000); AID 1471; further: % of control where 0% means no effect; nearly all actives have a fitted effect of over 45% in size
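Compounds added alongside 100 nM tebufenozide, which induces toxic Q103 huntingtin exon 1-GFP in stable PC12 cells; surviving cells quantified by luminescent ATP measurement. Medium: phenol red-free DMEM, 5% equine and 5% calf serum.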
LMNA splice mod: modulators of lamin A splicing. HeLa LMNA splicing GFP/RFP minigene ratio, 48 h. Potency, µM (titrated, usually from 46.1 µM), for inactives: top-dose ratio change, negative = inhibition, most hits filed as inhibitors. actives 0.01% (n = 200,000). AID 1487; active means well fitted inhibition curve with a large enough effect in the signal ratio, with a control signal flat, not every such curve was filed as active; inconclusive means small, poorly fitted or top-dose-only effect, or effect the other way, or a change in a side signal; the % refers to the signal ratio; further: on the % scale 0 is the no-effect control and ±100 the full control effect
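S3 HeLa cells stably expressing lamin A-EGFP splicing minigene plus DsRed2, 600 cells/well, 48 h compound exposure at 37C. Laser-scanning cytometry; analysed as GFP (500-530 nm)/RFP (575-640 nm) total intensity ratio; 0.5% DMSO vehicle.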
HttQ103 aggreg: inhibitors of mutant huntingtin aggregate formation in PC12 cells | PC12 HttQ103-GFP aggregates, Acumen cytometry, 40 h | Potency, µM (highest dose often 46.1 µM), for inactives: at the highest dose activity change, negative = inhibition, actives largely listed as inhibitors | actives 1.1% (n = 220,000) | AID 1688; further: on the % scale 0 is the no-effect control and ±100 the full control effect; nearly all actives have a fitted effect of over 60% in size
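PC12 cells stably carrying ecdysone-inducible HTT exon 1 Q103–GFP were induced with tebufenozide (100 nM final) and treated with library compounds in titration. GFP aggregates in lysates were counted by laser scanning cytometry.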
HPGD inh: blocks human HPGD enzyme activity | Potency, µM, inactives show at the top dose activity change, negative = inhibition, most hits filed as inhibitors | purified HPGD, NADH fluorescence kinetic, PGE2 substrate | actives 4.3% (n = 150,000); active means well fitted inhibition curve with a large enough effect, not every such curve was filed as active; inconclusive means small, poorly fitted or top-dose-only effect, or another doubt; inactive means no such curve, though single readings can be large or run the other way; further: on the % scale 0 is the no-effect control and ±100 the full control effect
Target sequence (P15428 whole entry, looked up): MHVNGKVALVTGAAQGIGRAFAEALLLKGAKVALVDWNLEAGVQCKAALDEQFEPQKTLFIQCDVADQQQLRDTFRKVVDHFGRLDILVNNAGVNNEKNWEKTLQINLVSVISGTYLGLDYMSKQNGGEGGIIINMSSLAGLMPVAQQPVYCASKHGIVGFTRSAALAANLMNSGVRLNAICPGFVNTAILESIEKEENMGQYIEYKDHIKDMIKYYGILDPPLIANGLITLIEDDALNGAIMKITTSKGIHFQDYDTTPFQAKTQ
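20 nM HPGD preincubated 15 min at room temperature with compound in 50 mM Tris-HCl pH 8, 0.01% Tween 20. Started with 1 mM NAD+ and 30 uM prostaglandin E2; NADH fluorescence (360/450 nm) read 5 times over 30-s intervals, last minus first.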
Numbers without * were called inactive; ? = inconclusive; · = not tested or not shown; [ ] = another dose, or the depositor's remark. The list is not random: actives were taken first. Their share in the collection is about 9%. Unless noted, the call rests on the fitted dose curve; in most records, active means well fitted curve in the direction sought with a large enough effect; inconclusive means small, poorly fitted or top-dose-only effect, or another doubt; inactive means no such curve, though single readings can be large; an effect the other way counts as inactive or inconclusive. Potency means the concentration at half of the fitted maximal effect.

SMILES	ALDH1A1 block	KinaseGlo FLuc	HTT cytoprotect	LMNA splice mod	HttQ103 aggreg	HPGD inh
Cc1cccc(NC(=O)CSc2nnc(-c3ccco3)c(-c3ccco3)n2)c1	7.9µM*	-1%	-6%[10 µM]	24%[46 µM]	-15%[9.22 µM]	·
O=C(O)/C=C/C(=O)Nc1ccc(Oc2ccc(NC(=O)/C=C/C(=O)O)cc2)cc1	?	-1%	4%[10 µM]	0%	5%	-8%
COc1ccccc1NC(=O)/C=C\C(=O)O	0%	5%	-14%	?	4%	·
O=C1CC(Nc2ccc(N3CCOCC3)cc2)C(=O)N1c1ccccc1F (configuration not stated)	14µM*	-2%	-22%[10 µM]	-9%	23%	-14%
NNC(=O)c1nnn(-c2nonc2N)c1CN1CCc2ccccc2C1	4µM*	2%	-4%	-14%[46 µM]	9%	·
C/C(=N\NC(N)=O)C1(C)CCCCC1	25µM*	1%	10%	14%	-14%[9.22 µM]	-10%
Cn1c(N2CCOCC2)nc2c1c(=O)n(Cc1ccc(Cl)c(Cl)c1)c(=O)n2C	-7%	-1%	-15%	?	-17%	-25%
CC1(C)CC(=O)c2cnc(NCC3CCCO3)nc2C1 (configuration not stated)	?	-1%	-8%[0.074 µM]	3%	-4%	22µM*
CC(=O)c1cccc(NC=C2C(=O)OC3(CCCCC3)OC2=O)c1	2.2µM*	-3%	-1%	-1%	24%	-26%
CCSc1nnc2n(-c3ccc(OC)cc3)c(=O)c3c4c(sc3n12)CCCC4	-7%	-1%	-2%	3%	12%	-14%
CC1CCCC(NC(=O)COC(=O)CN2C(=O)C3CCCCC3C2=O)C1C (configuration not stated)	25µM*	-1%	15%[10 µM]	-5%	21%	-18%
O=C(Cn1cnc2c(nnn2Cc2ccc(F)cc2)c1=O)NCc1ccc(F)cc1	13%	1%	-31%	?	15%	·
Cc1oc(/N=C/c2cccc3ccccc23)c(C#N)c1C	?	13%	1%[10 µM]	2%	-8%	-17%
C[C@H](NC(=O)N1CCc2nc(COc3ccccc3)c3c(c2C1)CO[C@@H](C)C3)c1ccccc1	-10%[13.5 µM]	-2%[7.66 µM]	-1%[10 µM]	?	·	-11%
CC(NC(=O)CCCCCCN1C(=O)c2ccccc2C1=O)c1ccc2c(c1)CCCC2 (configuration not stated)	?	-1%	-15%[10 µM]	?	10µM*	-13%
Clc1ccc(N/N=C/c2cccnc2)cc1	25µM*	0%	-21%[10 µM]	?	12%	-12%
CCC(COC(=O)Nc1cccc(C)c1)NC(=O)OCC(C)C (configuration not stated)	-14%	-1%	-35%	?	10µM*	-14%
C=C1SC(=Nc2c(C)cccc2Cl)N(C(=O)c2sc3ccccc3c2Cl)C12CCCCC2	10%	·	13%[10 µM]	·	13%[9.22 µM]	·
CC(C)(C)OC(=O)NCCCCCc1nnc(SCC(=O)Nc2cccc(Cl)c2)o1	?	3%	-3%[0.074 µM]	?	0%[9.22 µM]	14µM*
Nc1nc(SCC(=O)Nc2ccccc2-c2ccccc2)n[nH]1	?	-4%	-12%	19%	-1%	-10%
Cc1ccc(/C(O)=C2\C(=O)C(=O)N(c3cc(C)on3)C2c2cccc(Br)c2)cc1 (configuration not stated)	?	3%	-18%	10%	20%	-16%
CCNC(=S)NNC(=O)c1cc(-c2cccc(OCC)c2)nc2ccccc12	3%	-5%	-23%	-11%	12%	-4%
CC1(C)CC(=O)c2sc(NC(=O)CN3CCCCC3)nc2C1	20µM*	2%	2%	23%	9%	-20%
CC(C)C(=O)Nc1ccc(C(=O)c2ccccc2)cc1	?	5%	2%[1.9 µM]	-5%	?	14µM*
CCn1c(SCC(=O)N/N=C/C(C)=C\c2ccco2)nnc1-c1ccccc1	?	2%	13%[10 µM]	-2%	5%	-16%
SMILES	ALDH1A1 block	KinaseGlo FLuc	HTT cytoprotect	LMNA splice mod	HttQ103 aggreg	HPGD inh
Cc1ccc(C(=O)NCc2ccc(Cl)cc2)o1	-1%	0%	12%	-6%	-2%	14µM*
O=C(/C=C/c1cn(CC(O)CN2CCOCC2)c2ccccc12)c1cccs1 (configuration not stated)	·	·	-2%[10 µM]	·	2%[9.22 µM]	·
CCc1cc2c(=O)c(-c3nc4ccccc4[nH]3)coc2c(CN2CCCCC2)c1O	·	·	-10%[10 µM]	·	-20%[9.22 µM]	·
COc1ccc(C(=O)NCc2ccc3[nH]c(C)cc3c2)cc1OC	20µM*	-10%	·	·	-5%	·
O=C1Nc2ccccc2/C1=N\N=C\C1=C(N2CCOCC2)C(=C\c2ccccc2)/CC1	10µM*	?	-11%	20%	10%	-7%
O=C1CNC(=O)/C1=C/c1ccc(O)cc1	32µM*	-23%	7%	4%	10%	?
Cc1nn(-c2ccc(Cl)c(Cl)c2Cl)c(=O)c2ccccc12	-10%	-3%	-17%	-30%	-33%	2%
COc1ccccc1NC(=O)Cc1csc(NC(=O)c2ccccc2)n1	-6%	-4%	·	·	·	·
COc1ccc(-c2csc(NC(=O)c3ccccc3NS(=O)(=O)c3ccc(F)c(F)c3)n2)cc1	?	0%	-66%[10 µM]	32%[46 µM]	2.5µM*	·
COc1cnn(-c2ccc(C)cc2)c(=O)c1Br	-15%	-5%	-30%	·	-7%	·
CN(C)S(=O)(=O)N1CCN(c2ccccc2)CC1	7%	17%	-11%	5%	2%	-10%
CN(C)S(=O)(=O)c1cccc(C(=O)NCC2CCCO2)c1 (configuration not stated)	3%	5%	0%	-3%	14%	-15%
CCCCC(=O)NC(=S)Nc1cc([N+](=O)[O-])ccc1OC	?	0%	2%[10 µM]	?	5%	·
CC(C)CC(=O)N1CCN(c2ccc([N+](=O)[O-])cc2Cl)CC1	32µM*	0%	29%[10 µM]	?	10%	-11%
C=CCOc1c(Cl)cc(CNc2nccs2)cc1OC	13µM*	-2%	-29%	-2%[46 µM]	-15%	·
COc1ccc(/C(C)=N/Nc2ccccc2Cl)c(O)c1	·	·	-1%[10 µM]	·	5%[9.22 µM]	·
CCN(CCO)Cc1cc(=O)oc2cc3c(cc12)CCC3	?	2%	-1%	?	7%	·
c1coc(-c2nn3c(-c4ccco4)nnc3s2)c1	20µM*	-1%	-17%	-1%	-2%	-26%
O=C(Nc1ccc2c(c1)OCCO2)c1ccccn1	5%	13µM*	-137%	2%[46 µM]	10%	·
O=C(NCc1ccco1)c1cc2sccc2n1Cc1ccccc1	?	1%	6%[10 µM]	?	?	16µM*
CC(C)CC(=O)c1c[nH]c(C(=O)N2CCN(Cc3ccccc3)CC2)c1	?	-4%	9%[10 µM]	?	11%	·
O=C(CNCc1cccs1)Nc1ccc(S(=O)(=O)N2CCCCC2)cc1	?	2%	-12%	1%[9.22 µM]	7%	·
COc1cccc(CNC(=O)CCC2CCCN(C(=O)c3ccc(OC)o3)C2)c1 (configuration not stated)	7.9µM*	-19%	10%[10 µM]	·	7%[9.22 µM]	·
OC1(c2ccccc2F)CCN(Cc2nnc(-c3ccccc3)o2)CC1	?	-4%	10%	-14%	17%	?
CCOC(=O)c1sc(NC(=O)c2ccc(Br)o2)cc1C	?	?	-33%	-9%	2%	?
